Consider 27 compounds from PubChem BioAssay (NCI).

Holding throughout (assay): NCI-60 one-dose screen, 48 h (100 = growth as untreated, 0 = no growth, -100 = all killed)
Common to all, as to details: 10 µM unless noted

The subject of test [1] is T-47D breast.
Test [2] deals with BT-549 breast.
For test [3], the system named is MDA-MB-435 melanoma.
The subject of test [4] is SW-620 colon.
For test [5], the system named is MCF7 breast.
The test system of test [6] is HCT-116 colon.
Test [7] has as its system HCC-2998 colon.
The subject of test [8] is KM12 colon.

This is part of a sample that, as a whole, favours compounds with a hit. Of some 83,000 tested, about 20% had one in any assay.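 Growth was measured after 48 h exposure to one concentration of compound in 96-well plates. Values under 10 count as active.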 A number with no mark means an inactive call. Activity calls are given as the source filed them.

In the case of `O=C1/C(=C/c2ccccc2)CCc2nc3ccccc3c(/C=C/c3ccc(Cl)cc3)c21`, the growth in test [1] was 54%; in test [2] it was 104%; in test [3], 95.6%; in test [4], 103%; in test [5] it was 51.8%; in test [6], 57.7%. Moreover, the values for the growth in test [7] and in test [8] were 93.5% and 91.4%, respectively.

Regarding `N#Cc1c(N2CCNCC2)nc2sc3cc(Cl)c(Cl)cc3n2c1=N`, the growth was 89.5% in test [1]; 118% in test [2]; 113% in test [3]; 99% in test [4]; 75.2% in test [5]; 97.1% in test [6]. Further, the growth in test [7] was 118%; in test [8], 115%.

Consider `Cc1ccc(Nc2ccc(Nc3ccc(C)cc3)c3c2C(=O)c2cccc(O)c2C3=O)cc1`, for which the growth in test [1] was 104%; in test [2] it was 113%; in test [3], 104%; in test [4] it was 99.4%; in test [5], 87.6%; in test [6], 99%. The values for the growth in test [7] and in test [8] were 109% and 92.7%, respectively.

For the compound `O=C(CCCCCCN1CC(=O)N2[C@@H](c3ccccc3Cl)c3[nH]c4ccccc4c3C[C@H]2C1=O)NO`, the growth in test [1] is 28.3%; in test [2] it was 76.8%; in test [3] it was 59.3%; in test [4], 49.1%; in test [5] it was 44%; in test [6], 34.2%. In addition, the growth was 69.6% in test [7] and 74.8% in test [8].

Consider `CN(C)CCC=C1c2ccccc2C(C)(C)c2ccccc21`, for which the growth is 81% in test [1]; 94.5% in test [2]; 66.9% in test [3]; 86% in test [4]; 81.2% in test [5]; 53.1% in test [6]. Moreover, the growth was 10.4% in test [7] and 76.9% in test [8].

In the case of `Cc1cc(NCc2cc(Nc3ccnc4cc(Cl)ccc34)ccc2F)nc(N2CCSCC2)n1`, the growth in test [1] is -37.8% (active); in test [2], 46.6%; in test [3] it was -70.4% (active); in test [4], -14.1% (active); in test [5], 0.0561% (active); in test [6], -29.1% (active). For the same compound, the growth in test [7] is 3.4% (active); in test [8], 14.9%.

`COC(=O)[C@]12CC[C@@H](C)[C@H](C)[C@@H]1C1=CC[C@@H]3[C@@]4(C)C(C=O)=C[C@@](C)(CO)[C@@H]4[C@H](O)C[C@@]3(C)[C@]1(C)CC2`: the growth in test [1] is -19.8% (active); in test [2], -15.6% (active); in test [3] it was -16% (active); in test [4], -1.77% (active); in test [5], 3.73% (active); in test [6], -81.4% (active). Further, the growth in test [7] was -79.2% (active); in test [8], 1.71% (active).

As for `COC(=O)CCC1=C(C)C2=NC1=CC1=NC(=CC3=NC(=Cc4[nH]c(/c(=C(/C)O)c4C)=C2)C(C(C)=O)=C3C)C(C)=C1CCC(=O)OC`, the growth in test [1] was 82.9%; in test [2], 100%; in test [3] it was 108%; in test [4] it was 103%; in test [5], 98.2%; in test [6], 102%. Moreover, the growth in test [7] and in test [8] was 104% in each case.

For the compound `Cc1cccc(NC(=O)CSc2nc3ccccc3[nH]2)c1`, the growth is 88.9% in test [1]; 104% in test [2]; 103% in test [3]; 101% in test [4]; 92% in test [5]; 107% in test [6]. Moreover, the growth in test [7] is 102%; in test [8], 100%.

As to `CC(=O)[C@@H]1CC[C@]2(COS(=O)(=O)c3ccc(C)cc3)CC[C@]3(C)[C@H](CC[C@@H]4[C@@]5(C)CCCNC(C)(C)[C@@H]5CC[C@]43C)[C@@H]12`, the growth is 49.7% in test [1]; 82.6% in test [2]; 52.2% in test [3]; 9.71% (active) in test [4]; 58.2% in test [5]; 32.8% in test [6]. In addition, the growth in test [7] was 26.6%; in test [8] it was 52.3%.

Regarding `O=c1[nH]ccc2nc(N3CCC(O)CC3)nc(Nc3ccc(N4CCOCC4)cc3)c12`, the growth in test [1] is 73%; in test [2] it was 29.7%; in test [3], 40.6%; in test [4], 39.6%; in test [5], 44.2%; in test [6], 22.8%. For the same compound, the growth is 80.3% in test [7] and 8.57% (active) in test [8].

Regarding `Cc1ccc(S(=O)(=O)Oc2cc(OS(=O)(=O)c3ccc(C)cc3)cc(OS(=O)(=O)c3ccc(C)cc3)c2)cc1`, the growth in test [1] was 97.8%; in test [2] it was 118%; in test [3], 96.2%; in test [4], 92.2%; in test [5], 104%; in test [6], 103%. Moreover, the growth in test [7] is 139%; in test [8], 123%.

Consider `OC(c1cccc(-n2ccc(C(F)(F)F)n2)c1)c1cnccc1NC1CCCCCC1` (stereo unspecified), for which the growth in test [1] is 22.6%; in test [2] it was 82.5%; in test [3] it was -77.4% (active); in test [4], -86.4% (active); in test [5], -14.4% (active); in test [6] it was -79.4% (active). Besides, the growth was -88.8% (active) in test [7] and -47.1% (active) in test [8].

Turning to `Cc1cc(O)c(C2=NN(c3ccc(S(N)(=O)=O)cc3)C(c3ccccc3Cl)C2)cc1Cl` (stereo unspecified), the growth was 18.3% in test [1]; 104% in test [2]; 8.16% (active) in test [3]; -27.4% (active) in test [4]; 0.899% (active) in test [5]; -90.4% (active) in test [6]. The results for the growth in test [7] and in test [8] were -39.4% (active) and -37% (active), respectively.

For the compound `COC1=CC(=O)C[C@@H](C)[C@]12Oc1c(Cl)c(OC)cc(OC)c1C2=O`, the growth in test [1] was 105%; in test [2], 78.3%; in test [3] it was 1.96% (active); in test [4], 81.5%; in test [5] it was 85.2%; in test [6], 92.4%. Besides, the growth in test [7] is 75.5%; in test [8] it was 65.5%.

Consider `COc1ccc(/C=C/c2c(C(=O)/C=C/c3cccs3)c(C)nc3ccccc23)cc1`, for which the growth in test [1] was 47.8%; in test [2], 94.3%; in test [3] it was 68.5%; in test [4], 82.5%; in test [5], 53.9%; in test [6] it was 47.5%. Moreover, the growth is 85.6% in test [7] and 78.9% in test [8].

As to `COc1cc(-c2nn(-c3ccccc3)cc2-c2ccnc(NCCNS(=O)(=O)c3ccc(Cl)cc3)n2)ccc1Cl`, the growth was 4.68% (active) in test [1]; 16.6% in test [2]; 28.2% in test [3]; 51.1% in test [4]; 18% in test [5]; 14.3% in test [6]. Besides, the growth was 34.1% in test [7] and 20.8% in test [8].

With `CC/C=C\C[C@H](O)C/C=C1/C(=O)C=C[C@@H]1C/C=C\CCCC(=O)OC`, the growth in test [1] was -0.483% (active); in test [2], -20.6% (active); in test [3], 4.45% (active); in test [4], -44.4% (active); in test [5] it was 4.43% (active); in test [6], -56.5% (active). In addition, the values for the growth in test [7] and in test [8] were -78.4% (active) and -54.3% (active), respectively.

With `C[C@@]1(CCC#N)[C@H]2CC[C@@H]3[C@H]4[C@H](C(=O)/C=C/c5cccnc5)CC[C@]4(C#N)CC[C@@]3(C)[C@]2(C)CC[C@H]1C(=O)/C=C/c1cccnc1`, the growth is 65.2% in test [1]; 80.7% in test [2]; 34% in test [3]; 37.2% in test [4]; 39.4% in test [5]; 20% in test [6]. In addition, the growth in test [7] was 105%; in test [8], 36%.

Regarding `CN(C)c1ccc(/C=C/C(=O)c2cccc(Nc3nc(Nc4ccccc4)nc(Nc4ccccc4)n3)c2)cc1`, the growth in test [1] is 81.4%; in test [2], 99.3%; in test [3] it was 101%; in test [4], 103%; in test [5] it was 75.1%; in test [6], 83.2%. Moreover, the growth in test [7] is 64.5%; in test [8], 99.8%.

Take `Cc1ccc(-n2nc3c(c(C#N)c2=O)CC(c2ccccc2Cl)C([N+](=O)[O-])=C3O)cc1` (stereo unspecified): the growth is 73.4% in test [1]; 103% in test [2]; 102% in test [3]; 109% in test [4]; 94% in test [5]; 63.8% in test [6]. In addition, the growth in test [7] was 113%; in test [8] it was 106%.

For `COc1ccc2[nH]c(O)c(C(=Nc3ccc(N(C)C(=O)CN4CCN(C)CC4)cc3)c3ccccc3)c2c1`, the growth in test [1] was 53.4%; in test [2], 35.8%; in test [3] it was 42.3%; in test [4] it was 16.8%; in test [5] it was 29%; in test [6], 11.1%. For the same compound, the growth in test [7] is 34.3%; in test [8] it was 18.2%.

Take `COc1cc(/C=C/C(=O)c2c(C)nc3ccccc3c2/C=C/c2ccc(C)cc2)cc(OC)c1OC`: the growth in test [1] is 19%; in test [2], 35.6%; in test [3], 11.1%; in test [4] it was 3.22% (active); in test [5], 17.1%; in test [6] it was -70.3% (active). The growth in test [7] is -21.3% (active); in test [8], 13.2%.

On to `CC1=C([Se]CC(OC(=O)CC[Se]c2ccccc2)C(=O)NCCCCCC(=O)OCc2ccccc2)C(=O)c2ccccc2C1=O` (stereo unspecified), for which the growth in test [1] was 56%; in test [2], 39.9%; in test [3], 20%; in test [4] it was 104%; in test [5] it was 30.2%; in test [6], -3.51% (active). In addition, the growth in test [7] is 72%; in test [8], 9.71% (active).

Take `COCN1CCC2N(COC)CCC3N(COC)CCC1N23` (stereo unspecified): the growth in test [1] was 99.6%; in test [2], 108%; in test [3], 110%; in test [4] it was 114%; in test [5], 99.4%; in test [6], 101%. Further, the growth in test [7] was 100%; in test [8], 106%.

For the compound `Clc1cccc(Cl)c1/C=C/c1cc(/C=C/c2c(Cl)cccc2Cl)[nH]n1`, the growth in test [1] was 57%; in test [2], 30.7%; in test [3], -50% (active); in test [4], 18.2%; in test [5] it was 20.9%; in test [6] it was 15.5%. Moreover, the growth is 35.1% in test [7] and 24.9% in test [8].

In the case of `COc1nc2c(c(=O)n1C)CN(c1ccccc1)C(=O)CN2C`, the growth in test [1] was 26.8% [100 µM]; in test [2] it was 24.7% [100 µM]; in test [3], 66.2% [100 µM]; in test [4], 69.3% [100 µM]; in test [5], 24.2% [100 µM]; in test [6], 49.1% [100 µM]. In addition, the results for the growth in test [7] and in test [8] were 90.4% [100 µM] and 39.1% [100 µM], respectively.
